# Screening data (PubChem)
# This is a sample that favours compounds with a hit; in the whole collection about 8% have one here.
# ELG1 DNA repair = ELG1-dependent DNA repair inhibition. AID 504467. 330,000 tested, 2.3% active. Potency, µM (series often up to 46.1 µM), without a hit: top-dose activity change, negative = inhibition, actives largely listed as inhibitors. HEK293T ELG1-luciferase reporter, luminescence, 16 h; DNA damage induced by 5-fluorouridine; further: potency means the concentration at half of the fitted maximal effect; nearly all actives have a fitted effect of over 55% in size
#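 In this reporter screen, reduction of luminescence relative to DMSO vehicle indicated activity. Compounds and 5-fluorouridine were added together to 2,000 cells per well, incubated for 16 hr at 37 °C, then developed with ONE-Glo.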
# TSHR antag = antagonists of human thyroid stimulating hormone receptor | AID 504810 | activity change, negative = inhibition, % at 11.5 µM | 330,000 tested, 0.2% active | TSHR-expressing cells, TSH-stimulated cAMP HTRF, 2 h; hits give low values;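 active means activity change below a set negative limit, meaning inhibition stronger than a set level, cut at about -70% in these data; inconclusive means activity change between two set negative limits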
#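 TSHR-expressing cells were treated with compounds, then stimulated with TSH at EC80 (4nM final) for 2 hours at 37 deg C. Cellular cAMP was measured by HTRF competition between lysate cAMP and cAMP-d2 for a cryptate-labelled anti-cAMP antibody.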
# Gal4-VP16 FLuc = Gal4-VP16 reporter inhibition counter-screen; Drosophila S2 Gal4-VP16 UAS-luciferase, luminescence, 20 h; 310,000 tested, 3.5% active; Potency, µM (titrated, usually from 53.6 µM), for inactives: at the highest dose activity, negative = inhibition, most hits filed as inhibitors;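 further: Gal4-VP16 expression switched on by copper sulfate through the metallothionein promoter; potency means the concentration at half of the fitted maximal effect; nearly all actives have a fitted effect of over 50% in size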
# FBPA coupling cs = counter-screen for Giardia aldolase inhibitors: coupling enzyme system. coupling enzyme system counterscreen, AmpLite Red fluorescence. AID 2472. activity change, negative = inhibition, % at 58.2 µM, hits read low. 290,000 tested, 0.67% active; in the data active means activity change below about -30%
#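 Fluorescence at 525 nm excitation and 598 nm emission measured inhibition of the coupled detection system without aldolase. Compounds (at 57.5 uM final) were preincubated 10 min at room temperature with coupling enzyme reagent before a 20 min substrate/AmpLite Red step.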
# RORg inh = inhibitors of mouse ROR gamma transcriptional activity; Potency, µM (series often up to 53.6 µM), without a hit: at the highest dose activity change, negative = inhibition, usual class: inhibitors; Drosophila S2 Gal4-RORgamma UAS-luciferase reporter, 20 h; 310,000 tested, 5.4% active; P51450; further: potency means the concentration at half of the fitted maximal effect; nearly all actives have a fitted effect of over 60% in size
# Target sequence (P51450 whole entry, looked up, the tested form may be a part): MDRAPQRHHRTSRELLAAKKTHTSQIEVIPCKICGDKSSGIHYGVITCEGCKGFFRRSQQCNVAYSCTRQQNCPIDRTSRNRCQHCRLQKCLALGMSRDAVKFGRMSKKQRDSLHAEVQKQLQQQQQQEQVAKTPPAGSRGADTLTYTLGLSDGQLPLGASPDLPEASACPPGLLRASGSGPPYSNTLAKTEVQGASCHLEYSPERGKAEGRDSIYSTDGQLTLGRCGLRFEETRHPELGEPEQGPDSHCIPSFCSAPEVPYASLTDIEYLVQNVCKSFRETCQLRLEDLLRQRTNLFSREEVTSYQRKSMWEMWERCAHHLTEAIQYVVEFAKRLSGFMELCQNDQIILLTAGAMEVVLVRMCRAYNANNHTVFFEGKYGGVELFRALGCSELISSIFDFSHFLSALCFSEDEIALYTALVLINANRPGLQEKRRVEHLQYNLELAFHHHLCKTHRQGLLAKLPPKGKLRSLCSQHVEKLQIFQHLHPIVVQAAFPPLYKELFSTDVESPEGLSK
#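 In this cell-based reporter format, copper sulfate (700 uM final) drives Gal4–ROR gamma fusion expression from a metallothionein promoter in Drosophila Schneider cells; compounds preincubated 1 hr, reporter read after 20 hr at ambient temperature.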
# Starred values were filed as active, the others as inactive; ? = inconclusive; / = no result given; [ ] = dose if it differs, or a comment. Unless noted, the call rests on the fitted dose curve; in most records, active means well fitted curve in the direction sought with a large enough effect; inconclusive means small, poorly fitted or top-dose-only effect, or another doubt; inactive means no such curve, though single readings can be large; an effect the other way counts as inactive or inconclusive. On the % scale 0 is the no-effect control and ±100 the full control effect.
SMILES,ELG1 DNA repair,TSHR antag,Gal4-VP16 FLuc,FBPA coupling cs,RORg inh
Clc1ccc(CN2CCN(c3ncnc4scc(-c5cccs5)c34)CC2)cc1,23.1µM*,-14.7,-0.4%,-2.7,19.3%
Cc1ccc2cc(CN(CCCO)S(=O)(=O)c3cccc4nsnc34)c(=O)[nH]c2c1,9.2µM*,14.8,?,7.7,22.3%
CC/C(=N\NC(=O)c1c(-c2ccccc2)noc1C)c1ccc(C)o1,-21.3%,11.2,-10.7%,3.3,?
O=C(Cc1csc(N2CCOCC2)n1)N/N=C/c1ccc(Cl)cc1Cl,23.1µM*,-14.2,-2.7%,1.6,?
NCC1OC(O[C@H]2[C@H](O)[C@@H](OC3C(O)C(N)CC(N)C3OC3OC(CO)C(O)C(O)C3N)O[C@@H]2CO)C(N)C(O)C1O (stereo not given in full),/,-7.7,/,/,/
COc1ccc(OC)c2c1sc(=NC(=O)C1COc3ccccc3O1)n2C (stereo not given),?,7.7,-1.2%,1.5,1.5%
COc1ccccc1C1CCN(Cc2ccc(C)cc2)CC1,-2.3%,2.5,-6.9%,2.9,-12.8%
Cc1ccc(C)c(S(=O)(=O)N2CCN(C(=O)C3CCN(c4ncnc5sc(C)c(C)c45)CC3)CC2)c1,?,-48.7,/,/,/
COC(=O)c1c(N2C(=O)[C@H]3[C@@H](C2=O)[C@]2(C(=O)Nc4c2ccc(C)c4C)N2CCC[C@@H]32)sc(C)c1C,6.51µM*,-1.4,-11.7%,-2.6,15.2%
O=S(=O)(c1ccccc1)c1ncc(C(F)(F)F)cc1O,-7.3%,17.0,0.5%,2.4,?
Cc1c(C(=O)c2no[n+]([O-])c2C(=O)c2cnn(C)c2C)cnn1C,-21.7%,-25.4,8.91µM*,3.9,10µM*
COc1ncc2nc(CCc3ccccc3)c(=O)n(C3CC3)c2n1,/,/,-1.8%,1.0,18.9%
COc1ccc(C(=O)N/N=C(\N)c2cc3ccccc3oc2=O)cc1,10.6%,32.6,?,4.1,0.891µM*
Cc1ccccc1N1CCN(c2ncnc3scc(-c4cccs4)c23)CC1,-26.4%,-20.4,-2.2%,/,-23.9%
O=C(O)Cn1cc(/C=N/Nc2ccc([N+](=O)[O-])cn2)c2ccccc21,0.0%,0.3,8.1%,0.6,-0.5%
Cn1cc(C(=O)CCl)c2ccccc21,-27.0%,-11.9,7.94µM*,-2.3,11.2µM*
Cc1cc(OCn2ccc(C(=O)O)n2)ccc1Cl,-10.5%,-1.8,15.8µM*,3.8,?
O=C(Nc1nc2n(n1)C(c1ccccc1)CC(c1ccc(Cl)cc1)N2)c1ccco1 (stereo not given),?,9.9,5.01µM*,-1.4,2.51µM*
Nc1ccc2nc[nH]c2c1,-0.5%,2.3,?,-40.7*,-36.4%
COc1ccc(-c2nc(NC(=O)c3ccc(OCC(=O)Nc4ccc(F)cc4)c(OC)c3)sc2C)cc1,?,42.0,20µM*,-0.5,?
O=C1c2ccccc2C(=O)C1c1ccccn1,?,-4.1,-19.9%,-0.4,?
CCOc1ccc(CNC(=S)Nc2ccccc2)cc1Cl,-17.9%,-6.4,5.62µM*,1.1,5.62µM*
CCOc1ccc2nc(NC(=O)c3cnccn3)sc2c1,?,2.3,?,1.6,1.58µM*
COCCNC(=S)N/N=C/c1c2ccccc2cc2ccccc12,?,-6.3,?,-1.3,7.08µM*
Cc1cccc(C)c1NC(=S)/C(=C(\[O-])c1cccs1)[n+]1ccccc1,3.2%,32.1,20µM*,-10.3,?
SMILES,ELG1 DNA repair,TSHR antag,Gal4-VP16 FLuc,FBPA coupling cs,RORg inh
Cc1ccc(C(=O)OCC(=O)NC2CCCCCC2)c(C)c1,17.5%,-31.9,/,/,/
CC(Sc1nnc(Cc2ccccc2)o1)C(=O)Nc1ccccc1[N+](=O)[O-] (stereo not given),?,17.8,/,/,/
COC(=O)c1c(N2C(=O)[C@H]3[C@@H](C2=O)[C@]2(C(=O)Nc4c(C)cc(C)cc42)N2CCC[C@@H]32)sc(C)c1C,-25.2%,3.5,14.9%,-3.5,23.6%
CCC(C)c1ccccc1NC(=O)COC(=O)C1=NN(c2ccccc2)C(=O)CC1 (stereo not given),?,2.1,/,/,/
COc1cc(CCCN2C(=S)NC[C@@H]2Cc2ccccc2)cc(OC)c1OC,?,-4.8,?,-3.5,10µM*
CN(C1CCCCC1)S(=O)(=O)c1cccc2nsnc12,5.2%,-0.7,19.1%,3.2,-16.0%
O=c1[nH]c(NNC(=S)NC2CCCCC2)nc2c1C1(CCCC1)Cc1ccccc1-2,0.6%,-4.8,25.1µM*,-2.2,2.82µM*
CC(C)(C)c1ccccc1NC(=S)NC1CCCCC1,-17.3%,-2.1,6.31µM*,0.4,1.78µM*
Cc1cc2c(cc(C(=O)NCCCN3CCOCC3)n2Cc2ccc(Cl)cc2)o1,?,9.5,10µM*,-6.2,?
CN(C/C=C\c1ccccc1)Cc1cccc2ccccc12,/,/,-4.5%[17 µM],1.1,19.1%[16.9 µM]
COc1cc(NC(=O)CSc2nnc(-c3cc(C)on3)o2)cc(OC)c1,5.6%,25.5,0.0%,5.1,-10.8%
CCOc1ccccc1NC(=S)NCc1ccccc1,-1.8%,11.4,8.91µM*,1.7,7.08µM*
CCN(CC)c1ccc(/C=N/NC(=S)NC)c(O)c1,?,2.9,1.78µM*,0.9,0.794µM*
COc1cccc(NC(=O)CSc2nnc(-c3cc(C)n(-c4ccccc4)c3C)o2)c1,?,5.3,11.2µM*,2.9,10µM*
CNc1nc(-c2ccc(OC)cc2)c(-c2ccc(OC)cc2)s1,?,13.2,-0.5%,-5.8,?
Cc1ccc(-n2nnc(-c3nccs3)n2)cc1,?,-0.1,5.62µM*,2.3,3.98µM*
Cc1ccc(CNS(=O)(=O)c2ccc3c(c2)n(C)c(=O)n3C)cc1,8.2µM*,2.5,?,3.6,?
CSc1ccc(S(=O)(=O)Nc2ccc(S(=O)(=O)Nc3ccc(C)cc3)cc2)cc1,2.7%,2.5,-27.4%,8.2,-5.3%
Cc1sc2nc(CN(C(=O)NC3CCCCC3)C3CCCC3)[nH]c(=O)c2c1C,20.6µM*,16.1,14.1µM*,0.6,8.91µM*
CCCn1c(NC(=O)CCNC(=O)c2ccccc2Cl)nc2ccccc21,20.6µM*,7.6,/,/,/
C=CC(=O)Nc1cccc(Oc2ncnc3[nH]cc(-c4cnc5ccccc5c4)c23)c1,7.3µM*,13.0,/,/,/
O=C(c1cc(COc2cccc3cnccc23)on1)N1CCCC(CCCO)C1 (stereo not given),-8.4%,?,2.82µM*,-0.1,?
CCOc1ccccc1CNC(=O)C1CCN(c2nnc(C)c3c(C)n(-c4ccc(C)cc4)nc23)CC1,?,0.3,17.8µM*,0.8,12.6µM*
Nc1c(Cl)ncnc1N/N=C/c1cccnc1,3.1%,-3.5,-6.4%,-0.4,-0.4%
COc1ccc(CNC(=S)NC2CCCC2)cc1,4.0%,-14.4,7.94µM*,0.9,8.91µM*
Cc1ccnc(NC(=O)Cc2ccc(-c3ccccc3)cc2)c1,?,-22.5,?,-2.1,11.2µM*
